The source of these data is PubChem BioAssay (NCATS).

The structures appear in SMILES notation. Inconclusive results are not listed. Unmarked numbers belong to inactive results. Calls of active or inactive are those of the source. The call rests on the fitted dose curve; in most records, active means well fitted inhibition curve with a large enough effect in the repeat runs; inconclusive means weak or mixed curves; inactive means no such curve, though single readings can be large or run the other way.
On the % scale 0 is the no-effect control and ±100 the full control effect; potency means the concentration at half of the fitted maximal effect.

For this assay, the target named is Cytochrome P450 2C9 (Homo sapiens) (UniProt P11712). Nature of the assay: Cytochrome P450 family 2 subfamily C member 9 (CYP2C9) small molecule antagonists: luciferase biochemical (cell-free) qHTS assay (AID 1645842). Further: nearly all actives have a fitted effect of over 55% in size. Conditions: P450-Glo CYP2C9 enzyme assay, luciferin luminescence; series mostly up to 57.4 µM. The procedure: National Center for Advancing Translational Sciences [NCATS] Assay Overview: Cytochrome P450 (CYP) enzymes are membrane-bound hemeproteins that play a key role in metabolism of drugs and xenobiotics. Assaying the effect of chemicals on CYP isozymes is useful to minimize the adverse drug reactions and toxicities in drug development process. Chemical compounds were tested for their effect on CYP enzyme activities by using P450-Glo (TM) screening systems (Promega Corporation, Madison, WI). These systems provide a luminescent method containing proluciferin substrates and are converted to luciferin products by CYP isozymes. The luciferin products formed are detected with a luciferin detection reagent, and the amount of light produced is proportional to CYP activity. P450-Glo (TM) CYP2C9 screening system (Catalog. No. V9790) was used to detect the compounds that interfere in CYP2C9 activity.
Sequence of Cytochrome P450 2C9 (Homo sapiens) (P11712 whole entry, looked up): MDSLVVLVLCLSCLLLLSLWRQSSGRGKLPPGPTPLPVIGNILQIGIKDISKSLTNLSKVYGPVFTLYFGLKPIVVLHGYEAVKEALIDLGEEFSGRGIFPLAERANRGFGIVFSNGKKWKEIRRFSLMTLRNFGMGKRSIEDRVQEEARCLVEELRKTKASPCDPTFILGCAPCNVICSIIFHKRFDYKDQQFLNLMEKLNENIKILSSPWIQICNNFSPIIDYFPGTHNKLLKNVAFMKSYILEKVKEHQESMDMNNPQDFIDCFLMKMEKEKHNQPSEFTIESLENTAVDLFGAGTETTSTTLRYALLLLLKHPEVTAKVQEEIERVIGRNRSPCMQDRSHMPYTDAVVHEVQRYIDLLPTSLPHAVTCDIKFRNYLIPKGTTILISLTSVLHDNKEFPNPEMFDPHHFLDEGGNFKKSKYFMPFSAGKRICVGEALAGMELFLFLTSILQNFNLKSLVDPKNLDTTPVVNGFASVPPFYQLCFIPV
Assay Protocol Summary: Two ul of enzyme-substrate mix supplemented with 0.4% Bovine Serum Albumin was dispensed into medium binding white/solid 1536-well plates (Greiner Bio-One North America Inc., Monroe, NC) using a Flying Reagent Dispenser (FRD, Aurora Discovery, San Diego, CA). […] The assay plates were incubated at room temperature for 10 min. Then 2 ul of NADPH regeneration solution was added to each well of the assay plates using an FRD and incubated at 37C for 1 h. The reaction was stopped by adding 4 ul of detection reagent using an FRD and after 20 min incubation at room temperature, the luminescence signal was measured using a ViewLux plate reader (Perkin Elmer, Shelton, CT). Data were expressed as relative luminescence units.
For `CCc1cc(CN2CC(C(=O)O)C2)sc1-c1noc(-c2ccc(Oc3ccccc3)cc2)n1`, the Potency result is “inactive”. Turning to `O=C(Nc1ccc(S(=O)(=O)Nc2nccs2)cc1)C(c1ccccc1)c1ccccc1`, the Potency is 0.674 µM (active). Take `O=C(CN1C(=O)C2(CCCC2)NCC1c1cc(F)cc(F)c1)Nc1ccc2c(c1)CC1(C2)C(=O)Nc2ncccc21` (stereo not given): the Potency is 3.01 µM (active). For the compound `CNC(=O)c1ccccc1Nc1nc(Nc2ccc(N3CCNCC3)cc2)ncc1Cl`, the Potency was 6.01 µM (active). The same measure, in the same setting: the same measure for `NC1CCC(Nc2cc(-c3cccc(NCc4cccc(F)c4)n3)c(Cl)cn2)CC1` (stereo not given): 2.13 µM (active). Consider `COc1cc2c(cc1OC)-c1[nH]nc(Nc3cccc(F)c3)c1C2`, for which the Potency is 8.49 µM (active).

For `CC1COC(Nc2ccc3ncnc(Nc4ccc(OCc5nccs5)c(Cl)c4)c3c2)=N1` (stereo not given), the Potency is 10.7 µM (active).

In the case of `Cc1cccc(C)c1-n1c(=O)c2cnc(Nc3ccc(N4CCN(C)CC4)cc3)nc2n2c3ccccc3nc12`, the Potency was 8.49 µM (active).

With `CCOc1cc(C(=O)N2CCC(N3CCN(C)CC3)CC2)ccc1Nc1ncc2c(n1)N(C1CCCC1)c1ccccc1C(=O)N2C`, the Potency result was “inactive”. On to `O=C(O)C1CN(Cc2ccc(-c3nc4cc(Cc5ccccc5F)ccc4s3)c(F)c2)C1`, for which the activity change, negative = inhibition is -11.3% [at 11.5 µM]. Turning to `CC(NC(=O)C(O)C(C)C)C(=O)NC1C(=O)N(C)CCc2ccccc21` (stereo not given), the Potency entry was “inactive”. On the same count and under the same terms, the same measure for `C[C@@H]1CCN(C(=O)N2CCCC2)C[C@@H]1N(C)c1ncnc2[nH]ccc12`: “inactive”.

`Cc1cc(N2CCN([C@@H]3CN[C@H](C(=O)N4CCSC4)C3)CC2)n(-c2ccccc2)n1`: the Potency result is “inactive”.

For `N#Cc1cnc2cnc(NCc3cccnc3)cc2c1Nc1ccc(F)c(Cl)c1`, the Potency is 1.2 µM (active).

Consider `CC1(c2nc3c(C(N)=O)cccc3[nH]2)CCCN1` (stereo not given), for which the Potency entry is “inactive”.

As to `O=C(c1cn(Cc2cncn2Cc2ccc(Br)cc2)cc1-c1cccc2ccccc12)N1CCOCC1`, the Potency is 1.69 µM (active).

As for `Cc1nc2ccc(Oc3ccc(F)cc3)cc2c(=O)n1C[C@H]1CCCN(C(C)C)C1`, the Potency result was “inactive”. With `Cc1nc(Nc2n[nH]c3c2CN(C(=O)NC(CN(C)C)c2ccccc2)C3(C)C)c2sccc2n1` (stereo not given), the Potency is 13.5 µM (active). `C[C@@H]1CN(Cc2ncccn2)C[C@H]1c1nc2c(cnn2C2CCOCC2)c(=O)[nH]1`: the Potency entry is “inactive”. Same read-out and setting: the value for `NC(=O)c1cccc2cn(-c3ccc(C4CCCNC4)cc3)nc12` (stereo not given) was “inactive”; that for `CC(C)(C)NC(=O)[C@@H](c1cccnc1)N(C(=O)c1ccco1)c1ccc(C(C)(C)C)cc1` was 5.35 µM (active); that for `Cc1cc(C)nc(NS(=O)(=O)c2ccc(NC(=S)NC(=O)COc3ccc(Br)cc3Cl)cc2)n1` was 10.7 µM (active). Same read-out and setting: the value for `NC(=O)C(CCC(F)(F)F)N(Cc1ccc(-c2ncon2)cc1F)S(=O)(=O)c1ccc(Cl)cc1` (stereo not given) was 1.51 µM (active); that for `CCCNc1ccc2ncc(-c3ccc4[nH]ncc4c3)n2n1` was “inactive”; that for `CC(C)c1cccc2c(-c3ccccc3)cc(-c3ccc(-c4ccc(C(=O)O)cc4)[nH]3)nc12` was 7.56 µM (active). Turning to `NC(=O)c1cnc(NCCc2ccc(O)c(Cl)c2)nc1NCc1ccccc1`, the Potency is 6.74 µM (active). The same measure, in the same setting: the value for `CCOC(=O)c1cc(C#N)c(N2CCC(C(=O)NS(=O)(=O)Cc3ccccc3)CC2)nc1C` was 2.68 µM (active); that for `CNS(=O)(=O)CC1CCC(N(C)c2ncnc3[nH]ccc23)CC1` (stereo not given) was “inactive”; that for `CCCn1c(=O)c2[nH]c(-c3ccc(OCC(=O)O)cc3)nc2n(CCC)c1=O` was “inactive”. On the same count and under the same terms, the same measure for `CN(C)CCn1cc(S(=O)(=O)c2cccc(F)c2)c2cccnc21`: “inactive”.

In the case of `COc1cc2ncnc(Nc3ccc(O)cc3)c2cc1OC`, the Potency entry was “inactive”.

As for `c1cc(Nc2cc(C3CC3)[nH]n2)nc(Nc2ccc3nc[nH]c3c2)n1`, the Potency is 9.52 µM (active).

For `O=C1CCC(c2ccccc2)(C2CCN(Cc3ccc(I)cc3)CC2)C(=O)N1` (stereo not given), the Potency entry was “inactive”. Same read-out and setting: the value for `CC(C)c1nc(-c2ccc(NC(=O)Nc3cccc(C(F)(F)F)c3)c3ccccc23)c2c(N)nccn12` was 0.301 µM (active).

Take `C=CC(=O)Nc1cccc(CN2C(=O)N(c3c(Cl)c(OC)cc(OC)c3Cl)Cc3cnc(NCCCCN(CC)CC)nc32)c1`: the Potency was 8.49 µM (active).

As to `CCOC(=O)c1sc(NC(=O)[C@H](C(C)C)n2c(=O)[nH]c3ccccc3c2=O)nc1C`, the Potency is 4.77 µM (active). As for `O=C(Cc1ccc(-c2ccccc2)cc1)NC1CCC1`, the Potency is 6.74 µM (active). On to `CON(C)C(=O)[C@H](O)[C@H](Cc1ccccc1)NC(=O)c1cc2cc(Cl)ccc2[nH]1`, for which the Potency is 10.7 µM (active).

With `COC(=O)N1CCC(n2ncc3c(N4CCOCC4)nc(-c4ccc(NC(=O)Nc5ccc(CO)cc5)cc4)nc32)CC1`, the Potency was 6.74 µM (active). Same read-out and setting: the value for `CC(Cc1cc2c(c(C(N)=O)c1)N(CCCO)CC2)NCCOc1ccccc1OCC(F)(F)F` (stereo not given) was “inactive”.
